Test results from PubChem BioAssay (NCATS).
Where “and” joins values, the source holds several entries; their conditions need not be identical. Equal entries are not always repeated. Inconclusive results are not listed. Where a call stands in place of a potency, no number is given. The source holds several records for some structures; these can differ, active in one and inactive in another. Calls of active or inactive are those of the source. Unless noted, the call rests on the fitted dose curve; in most records, active means well fitted curve in the direction sought with a large enough effect; inconclusive means small, poorly fitted or top-dose-only effect, or another doubt; inactive means no such curve, though single readings can be large; an effect the other way counts as inactive or inconclusive.

Experiments:
[1] = biological target: Cytochrome P450 2C9 (Homo sapiens) (UniProt P11712); test: qHTS Assay for Inhibitors and Substrates of Cytochrome P450 2C9 (AID 883); further: nearly all actives have a fitted effect of over 60% in size; further: potency means the concentration at half of the fitted maximal effect
Procedure, shortened: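 10nM CYP2C9 + 100uM Luciferin-H (=KM), 25mM KPO4; cpd 10 min 37C; NADPH regen, 60 min 37C; stop/detect with P450 Glo-Buffer 20 min; luminescence. Norm. to 57uM sulphaphenazole as full inhibition.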

[2] = biological target: Cytochrome P450 3A4 (Homo sapiens) (UniProt P08684); test: qHTS Assay for Activators of Cytochrome P450 3A4 (AID 885); further: nearly all actives have a fitted effect of over 65% in size; further: potency means the concentration at half of the fitted maximal effect
Procedure, shortened: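 Human CYP3A4 (20 nM) with Luciferin-PPXE at 25 uM (its KM) in 200 mM KPO4; 10 min compound preincubation, then NADPH regeneration and 60 min reaction at RT. Luciferin read by luminescence; normalized to 57 uM ketoconazole full inhibition.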

[3] = biological target: Cytochrome P450 2D6 (Homo sapiens) (UniProt P10635); test: qHTS Assay for Inhibitors and Substrates of Cytochrome P450 2D6 (AID 891);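 further: luciferin methyl ether substrate demethylated by CYP2D6 with NADPH regeneration; nearly all actives have a fitted effect of over 60% in size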
Procedure, shortened: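 Human CYP2D6 (5 nM) with 30 uM Luciferin-ME EGE (at Km) in 100 mM KPO4, compound preincubated 10 min, then NADPH regeneration system for 60 min at room temperature. Luciferin read by luminescence; normalized to 1.43 uM quinidine.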

[4] = biological target: Cytochrome P450 2C19 (Homo sapiens) (UniProt P33261); test: qHTS Assay for Inhibitors and Substrates of Cytochrome P450 2C19 (AID 899); further: nearly all actives have a fitted effect of over 60% in size; further: potency means the concentration at half of the fitted maximal effect
Procedure, shortened: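 Luminescent read-out of luciferin formed from Luciferin-H EGE (10uM, equal to KM). Enzyme 5nM in 50mM KPO4; compound added, 10 min at 37C, then NADPH regenerating system for 60 min at 37C. Full inhibition defined by 57uM ketoconazole.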

[5] = qHTS Assay for Identification of Small Molecule Agonists for Hypoxia Response Element Signaling Pathway (AID 914; active means well fitted activation curve with a large enough effect in the signal ratio, with a control signal flat, not every such curve was filed as active; the % refers to the signal ratio); details: ME-180 (cervical carcinoma) HRE-bla reporter, beta-lactamase ratio, CoCl2, 17 h; stronger effect = higher value
Procedure, shortened: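 AC50 values come from titration-series %Activity, taken as the 460/530nm ratio of CCF4 fluorescence (excitation 405nm). CellSensor HRE-bla ME-180 cells were treated 17 hours at 37 C with compound plus an EC50 level of CoCl2.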

Chain of Cytochrome P450 2C9 (Homo sapiens) (P11712 whole entry, looked up): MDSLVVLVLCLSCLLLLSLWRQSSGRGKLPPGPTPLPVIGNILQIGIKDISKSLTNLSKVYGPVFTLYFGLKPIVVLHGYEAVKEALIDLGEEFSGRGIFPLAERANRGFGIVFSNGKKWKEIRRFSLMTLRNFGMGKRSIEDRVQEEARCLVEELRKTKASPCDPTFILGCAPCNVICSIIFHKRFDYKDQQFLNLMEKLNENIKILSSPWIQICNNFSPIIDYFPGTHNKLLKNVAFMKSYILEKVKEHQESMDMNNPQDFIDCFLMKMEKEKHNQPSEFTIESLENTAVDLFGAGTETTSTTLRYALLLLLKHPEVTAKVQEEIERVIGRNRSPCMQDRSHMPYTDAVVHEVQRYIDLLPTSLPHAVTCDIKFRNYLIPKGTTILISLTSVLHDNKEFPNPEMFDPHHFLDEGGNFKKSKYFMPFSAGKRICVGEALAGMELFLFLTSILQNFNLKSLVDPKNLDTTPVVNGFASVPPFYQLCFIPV
Chain of Cytochrome P450 3A4 (Homo sapiens) (P08684 whole entry, looked up): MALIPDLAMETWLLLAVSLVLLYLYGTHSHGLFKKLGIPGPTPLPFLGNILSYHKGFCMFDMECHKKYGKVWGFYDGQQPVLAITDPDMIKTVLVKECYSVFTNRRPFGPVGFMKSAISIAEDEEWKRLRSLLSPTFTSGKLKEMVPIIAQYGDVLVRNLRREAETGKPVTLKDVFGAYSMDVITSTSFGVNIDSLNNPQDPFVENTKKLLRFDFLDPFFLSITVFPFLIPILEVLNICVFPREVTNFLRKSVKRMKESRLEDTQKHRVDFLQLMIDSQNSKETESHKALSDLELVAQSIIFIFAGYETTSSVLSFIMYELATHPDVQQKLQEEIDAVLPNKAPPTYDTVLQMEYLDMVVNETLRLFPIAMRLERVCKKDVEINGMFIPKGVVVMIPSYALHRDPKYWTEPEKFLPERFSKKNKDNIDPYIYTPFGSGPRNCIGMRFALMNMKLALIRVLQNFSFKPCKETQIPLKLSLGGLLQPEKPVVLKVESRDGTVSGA
Chain of Cytochrome P450 2D6 (Homo sapiens) (P10635 whole entry, looked up): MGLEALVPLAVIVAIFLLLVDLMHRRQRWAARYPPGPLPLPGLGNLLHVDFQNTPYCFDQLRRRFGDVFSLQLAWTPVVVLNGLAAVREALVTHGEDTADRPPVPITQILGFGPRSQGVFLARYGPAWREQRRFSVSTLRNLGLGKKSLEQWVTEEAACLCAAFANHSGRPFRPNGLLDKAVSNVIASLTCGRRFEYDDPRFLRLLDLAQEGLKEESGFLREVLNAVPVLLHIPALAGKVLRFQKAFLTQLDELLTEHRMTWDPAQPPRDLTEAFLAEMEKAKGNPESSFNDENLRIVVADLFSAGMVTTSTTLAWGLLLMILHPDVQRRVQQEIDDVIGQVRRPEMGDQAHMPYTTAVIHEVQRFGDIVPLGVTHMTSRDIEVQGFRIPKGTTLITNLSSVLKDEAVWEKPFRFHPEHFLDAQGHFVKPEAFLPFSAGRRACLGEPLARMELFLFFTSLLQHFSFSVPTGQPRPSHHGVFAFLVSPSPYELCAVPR
Chain of Cytochrome P450 2C19 (Homo sapiens) (P33261 whole entry, looked up): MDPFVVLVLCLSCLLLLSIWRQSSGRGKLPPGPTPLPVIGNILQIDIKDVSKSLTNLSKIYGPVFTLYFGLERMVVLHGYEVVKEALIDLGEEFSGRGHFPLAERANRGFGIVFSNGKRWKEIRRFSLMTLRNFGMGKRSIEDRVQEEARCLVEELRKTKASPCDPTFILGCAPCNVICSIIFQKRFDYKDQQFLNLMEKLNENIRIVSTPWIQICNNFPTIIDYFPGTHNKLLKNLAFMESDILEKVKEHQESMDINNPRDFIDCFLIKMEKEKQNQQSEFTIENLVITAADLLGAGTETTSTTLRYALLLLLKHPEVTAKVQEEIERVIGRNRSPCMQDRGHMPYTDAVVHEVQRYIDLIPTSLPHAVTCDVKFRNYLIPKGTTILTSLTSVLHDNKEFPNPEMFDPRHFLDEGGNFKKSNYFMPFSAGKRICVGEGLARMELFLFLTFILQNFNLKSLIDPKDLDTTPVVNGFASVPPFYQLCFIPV

| SMILES | Potency [1] | Potency [2] | Potency [3] | Potency [4] | activity change, positive = activation [2] | activation [5] |
| --- | --- | --- | --- | --- | --- | --- |
| C[C@@]12CCC3c4ccc(OC5C=CC(c6ccccc6)OC5CO)cc4CCC3C1CCC2=O (stereo not given in full) | inactive | 3.16 µM (active) | inactive | inactive | – | – |
| C=CCOC(=O)C(C(C)=O)C(NC(=O)OC)c1ccc2ccccc2c1 (stereo not given) | inactive | – | inactive | 126 nM (active) | -46.5% [at 11.4 µM] (inactive) | – |
| CC1Cc2c(COc3ccccc3)nc3c(c2CO1)CN(CCOc1ccccc1)CC3 (stereo not given) | inactive | – | inactive | inactive | -42% [at 11.4 µM] (inactive) | – |
| CC(C)CN1CCc2nc(-c3ccccc3)c3c(c2C1)COC(C)C3 (stereo not given) | inactive | – | – | inactive | -40.3% [at 11.4 µM] (inactive) | – |
| C(#CC1C=CC2OC(c3ccccc3)OCC2O1)c1ccccc1 (stereo not given) | inactive | – | inactive | inactive | -40.5% [at 11.4 µM] (inactive) | – |
| O=C1CCC[C@@H](C(C(=O)OCc2ccccc2)C(=O)OCc2ccccc2)C1 | 3.16 µM (active) | – | – | – | -39.2% [at 11.4 µM] (inactive) | -22.4% (inactive) |
| COC(=O)NC(c1cccc(C)c1)C(C(C)=O)C(=O)OC (stereo not given) | inactive | – | inactive | inactive | -34.6% [at 11.4 µM] (inactive) | – |
| COc1ccc(OC2C=CC(c3ccccc3)OC2CO)c(C(C)=O)c1 (stereo not given) | inactive | – | inactive | inactive | -57.7% [at 11.4 µM] (inactive) | – |
| O=C1CCCC=C1[C@H](CCc1ccccc1)OC(=O)c1ccc(Br)cc1 | 3.16 µM (active) | – | – | 1580 nM (active) | -49.6% [at 11.4 µM] (inactive) | – |
| COC(=O)[C@@H]1CC[C@H](C)[C@@H](c2ccc(C)cc2)N1C(=O)c1ccc(/C=N\OC[C@@H](O)COCc2ccco2)cc1 | 3.98 µM (active) | – | – | – | -58.1% [at 11.4 µM] (inactive) | 9.82% (inactive) |
| CC1Cc2c(-c3ccccc3)nc3c(c2CO1)CN(CCOc1ccccc1)CC3 (stereo not given) | inactive | – | – | inactive | -39% [at 11.4 µM] (inactive) | – |
| O=C1OC(C2=CCCCC2)=NC12CC2 | inactive | – | inactive | inactive | -40.2% [at 11.4 µM] (inactive) | – |
| COC(c1ccccc1)C(C)C(OC)C(C)C(OC)C(C)C(C)=O (stereo not given) | inactive | – | inactive | inactive | -36.1% [at 11.4 µM] (inactive) | – |
| C/C=C/C1Oc2ccc(OC)cc2N2C(=O)C(C)C(OCOC)C12 (stereo not given) | inactive | – | inactive | inactive | -50.7% [at 11.4 µM] (inactive) | – |
| CC1CCC2C(=O)OC(Cc3ccccc3)CN2C1c1ccc(Br)cc1 (stereo not given) | inactive | – | inactive | 316 nM (active) and 3.16 µM (active) | -52.5% [at 11.4 µM] (inactive) and -47.1% [at 11.4 µM] (inactive) | – |
| C=CCOCC/C=C1/c2ccccc2C(OC)C1C (stereo not given) | inactive | – | – | 3980 nM (active) | -43.5% [at 11.4 µM] (inactive) | – |
| OCC1OC(C#Cc2ccccc2)C=CC1O (stereo not given) | inactive | – | inactive | inactive and 631 nM (active) | -40.9% [at 11.4 µM] (inactive) and -46.3% [at 11.4 µM] (inactive) and -31.2% [at 11.4 µM] (inactive) | – |
| C#CCCCO/N=C1/[C@H]2O[C@@H]2[C@@H](O)[C@H]2[C@H]1CCn1c(=O)n(Cc3cc4c(cc3Cl)OCO4)c(=O)n12 | inactive | – | – | inactive | – | – |
| CCCCCCC1=Cc2cc(OC)c(OC)cc2C(CC(=O)/C=C/OC)O1 (stereo not given) | inactive | – | inactive | inactive | -40.4% [at 11.4 µM] (inactive) | – |
| CC1CCC2C(=O)OC(CN=[N+]=[N-])CN2C1c1ccc(Br)cc1 (stereo not given) | inactive and 1 µM (active) | – | inactive | – | – | – |
| COC(=O)[C@@H]1CC[C@H](C)[C@@H](c2ccc(C)cc2)N1C(=O)c1ccc(/C=N\OC[C@@H](O)[C@H]2O[C@H]3OC(C)(C)O[C@H]3[C@@H]2O)cc1 | 2.51 µM (active) | – | – | 631 nM (active) | -58.3% [at 11.4 µM] (inactive) | – |
| COC(=O)C1=C(C)N(Cc2ccccc2)C2=C3C(=O)N(c4ccccc4)C(=O)C3[C@@](O)(C(=O)OC)C(=O)N2C1c1ccccc1 (stereo not given in full) | inactive | – | inactive | inactive | -39.6% [at 11.4 µM] (inactive) and -38.9% [at 11.4 µM] (inactive) | – |
| CCCCc1nc2c(c3c1CC(C)OC3)CN(CCOc1ccccc1)CC2 (stereo not given) | inactive | – | – | inactive | -59.6% [at 11.4 µM] (inactive) | – |
